# About 83,000 compounds went through this panel and 20% of them were active in at least one assay; those are over-represented in the sample as a whole.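 Single-concentration screen, 48 h exposure, 96-well plates. Endpoint: percent growth. Below 10 = active.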 Activity calls are given as the source filed them.
# Tests used:
# Assay in all cases: NCI-60 one-dose screen, 48 h (100 = growth as untreated, 0 = no growth, -100 = all killed)
# Details in all cases: 10 µM unless noted
# RPMI-8226 leukemia = tested on: RPMI-8226 leukemia
# OVCAR-8 ovarian = tested on: OVCAR-8 ovarian
# OVCAR-5 ovarian = tested on: OVCAR-5 ovarian
# OVCAR-4 ovarian = tested on: OVCAR-4 ovarian
# SK-OV-3 ovarian = tested on: SK-OV-3 ovarian
# OVCAR-3 ovarian = tested on: OVCAR-3 ovarian
# HS 578T breast = tested on: HS 578T breast
# NCI/ADR-RES ovarian = tested on: NCI/ADR-RES ovarian
# T-47D breast = tested on: T-47D breast
# BT-549 breast = tested on: BT-549 breast
# MDA-MB-435 melanoma = tested on: MDA-MB-435 melanoma
# SW-620 colon = tested on: SW-620 colon
# MCF7 breast = tested on: MCF7 breast
# HCT-116 colon = tested on: HCT-116 colon
# HCC-2998 colon = tested on: HCC-2998 colon
# KM12 colon = tested on: KM12 colon
# IGROV1 ovarian = tested on: IGROV1 ovarian
SMILES,growth (RPMI-8226 leukemia),growth (OVCAR-8 ovarian),growth (OVCAR-5 ovarian),growth (OVCAR-4 ovarian),growth (SK-OV-3 ovarian),growth (OVCAR-3 ovarian),growth (HS 578T breast),growth (NCI/ADR-RES ovarian),growth (T-47D breast),growth (BT-549 breast),growth (MDA-MB-435 melanoma),growth (SW-620 colon),growth (MCF7 breast),growth (HCT-116 colon),growth (HCC-2998 colon),growth (KM12 colon),growth (IGROV1 ovarian)
C=CCOc1ccc(Cl)cc1Cl,113% (inactive),119% (inactive),93.1% (inactive),106% (inactive),118% (inactive),111% (inactive),113% (inactive),109% (inactive),103% (inactive),101% (inactive),102% (inactive),107% (inactive),105% (inactive),104% (inactive),114% (inactive),109% (inactive),–
O=C(O)Cc1ccccn1,102% (inactive),102% (inactive),101% (inactive),117% (inactive),104% (inactive),114% (inactive),109% (inactive),111% (inactive),110% (inactive),101% (inactive),104% (inactive),105% (inactive),100% (inactive),104% (inactive),111% (inactive),104% (inactive),–
CC(=O)N(C(C)=O)c1ccc(C)cc1,115% (inactive),101% (inactive),94.2% (inactive),101% (inactive),109% (inactive),–,110% (inactive),96.6% (inactive),102% (inactive),101% (inactive),111% (inactive),102% (inactive),87.6% (inactive),117% (inactive),98.2% (inactive),103% (inactive),109% (inactive)
Cc1cccc(-[n+]2noc(N)n2)c1,68.5% (inactive),100% (inactive),99.2% (inactive),84% (inactive),86.3% (inactive),77% (inactive),129% (inactive),84.8% (inactive),59% (inactive),–,83.7% (inactive),86.3% (inactive),76% (inactive),82.2% (inactive),79% (inactive),70.2% (inactive),–
CCCCCCCCCCCCSC1=C(Cl)C(=O)C(OC)=C(OC)C1=O,–,28.7% (inactive),80% (inactive),38.8% (inactive),79.9% (inactive),38.8% (inactive),67.3% (inactive),34.9% (inactive),14.1% (inactive),58.3% (inactive),25.9% (inactive),27.5% (inactive),6.48% (active),16% (inactive),4.65% (active),24.4% (inactive),5.92% (active)
CCNC(=O)OCCc1c2ccccc2nc2ccccc12,76.7% (inactive),98% (inactive),111% (inactive),98.1% (inactive),109% (inactive),109% (inactive),90.2% (inactive),119% (inactive),109% (inactive),111% (inactive),118% (inactive),101% (inactive),89.6% (inactive),94.1% (inactive),110% (inactive),114% (inactive),–
Oc1cc2ccccc2c(-c2c(O)c(O)cc3ccccc23)c1O,-33.3% (active),39% (inactive),51.8% (inactive),27.3% (inactive),31.7% (inactive),44.9% (inactive),–,23% (inactive),25.7% (inactive),5.13% (active),10.5% (inactive),49.4% (inactive),12.3% (inactive),29% (inactive),38.6% (inactive),52.5% (inactive),–
CCOC(=O)/C(C#N)=C\c1c[nH]c2ccccc12,55.7% (inactive),85% (inactive),111% (inactive),86.8% (inactive),96.2% (inactive),103% (inactive),116% (inactive),88.5% (inactive),86.5% (inactive),129% (inactive),113% (inactive),115% (inactive),77% (inactive),100% (inactive),108% (inactive),109% (inactive),–
CC(=O)N(C)N=Nc1ccc(C)cc1,102% (inactive),112% (inactive),83.1% (inactive),102% (inactive),110% (inactive),–,95.1% (inactive),99.1% (inactive),102% (inactive),90.1% (inactive),103% (inactive),98.6% (inactive),106% (inactive),101% (inactive),91.5% (inactive),118% (inactive),152% (inactive)
Cc1cc(NC(=O)c2ccccc2)c(Cl)cc1N,–,95.9% (inactive),103% (inactive),97.5% (inactive),107% (inactive),119% (inactive),109% (inactive),102% (inactive),98% (inactive),–,97.4% (inactive),106% (inactive),84.9% (inactive),103% (inactive),102% (inactive),106% (inactive),33.3% (inactive)
NC(=S)c1c(N)n(C2OC(CO)C(O)C2O)c2ncnc(N)c12 (stereo not given),–,-10.3% (active),3.64% (active),14.5% (inactive),5.93% (active),-54.1% (active),-20.1% (active),-1.77% (active),-48.2% (active),–,-46.6% (active),-18.3% (active),-11.6% (active),5.32% (active),3.23% (active),-6.52% (active),-61.2% (active)
N#C/C(=C\c1ccc(C#N)cc1)C(=O)c1ccccc1,–,101% (inactive),104% (inactive),98.7% (inactive),109% (inactive),105% (inactive),116% (inactive),98.7% (inactive),65.4% (inactive),112% (inactive),107% (inactive),109% (inactive),97.5% (inactive),97.8% (inactive),104% (inactive),107% (inactive),–
CCC(=O)C1C(=O)c2ccccc2C1=O,115% (inactive),99.8% (inactive),103% (inactive),102% (inactive),116% (inactive),104% (inactive),135% (inactive),106% (inactive),113% (inactive),103% (inactive),104% (inactive),113% (inactive),105% (inactive),107% (inactive),106% (inactive),105% (inactive),–
O=C1C=C[C@H](O)[C@@]2(CO)O[C@@H]12,–,78.2% (inactive),126% (inactive),90% (inactive),115% (inactive),55% (inactive),100% (inactive),86.3% (inactive),94.2% (inactive),–,77% (inactive),–,42.9% (inactive),19.9% (inactive),104% (inactive),98.4% (inactive),27.6% (inactive)
Cc1ccc2nc(N)nnc2c1,95.4% (inactive),112% (inactive),102% (inactive),108% (inactive),93.7% (inactive),92.7% (inactive),93.3% (inactive),–,108% (inactive),–,106% (inactive),95.1% (inactive),104% (inactive),108% (inactive),103% (inactive),103% (inactive),–
CCOC(=O)CNC(=O)Sc1ccc(C(C)(C)C)cc1,–,94% (inactive),123% (inactive),89.7% (inactive),116% (inactive),104% (inactive),99.2% (inactive),102% (inactive),88.4% (inactive),–,88.3% (inactive),108% (inactive),99.3% (inactive),98.6% (inactive),110% (inactive),102% (inactive),74.9% (inactive)
CN1CCCN(C(c2ccccc2)c2ccc(Cl)cc2)CC1 (stereo not given),101% (inactive),105% (inactive),98.8% (inactive),84.2% (inactive),110% (inactive),104% (inactive),–,94% (inactive),87.1% (inactive),94.5% (inactive),89.6% (inactive),85.9% (inactive),80.6% (inactive),96.9% (inactive),98.9% (inactive),101% (inactive),–
c1ccc(Nc2ccccn2)nc1,71.2% (inactive),100% (inactive),102% (inactive),100% (inactive),–,108% (inactive),113% (inactive),–,84.6% (inactive),108% (inactive),104% (inactive),108% (inactive),84.9% (inactive),99.8% (inactive),–,–,114% (inactive)
O=CNCCc1ccccc1,102% (inactive),102% (inactive),97.7% (inactive),103% (inactive),97% (inactive),–,102% (inactive),106% (inactive),101% (inactive),96.5% (inactive),102% (inactive),113% (inactive),95.3% (inactive),102% (inactive),122% (inactive),–,110% (inactive)
Cc1cc(C)cc(OCC(=O)O)c1,108% (inactive),100% (inactive),94.6% (inactive),113% (inactive),101% (inactive),124% (inactive),105% (inactive),105% (inactive),96.6% (inactive),97.9% (inactive),104% (inactive),109% (inactive),97.7% (inactive),96.9% (inactive),102% (inactive),110% (inactive),–
NC(CCl)=NCC12CC3CC(CC(C3)C1)C2,-50.4% (active),-26.8% (active),7.23% (active),11.3% (inactive),24.2% (inactive),-21.9% (active),47.9% (inactive),3.54% (active),15.7% (inactive),1.18% (active),-3.63% (active),–,-29.1% (active),-69.2% (active),-17.9% (active),-31.6% (active),–

# — PubChem BioAssay (NCI)
